Structures are written as SMILES. Inconclusive results are not listed. Entries that show only a call come without a potency. Active and inactive are the calls of the source. Calls follow the shape of the dose curve; as a rule, active = well fitted curve in the direction sought with a large enough effect; inconclusive = small, poorly fitted or top-dose-only effect, or another doubt; inactive = no such curve, though single readings can be large; an effect the other way counts as inactive or inconclusive.

The results in this text go back to PubChem BioAssay (NCATS).

For experiment [1], the target named is Tyrosine-protein kinase Yes (Homo sapiens) (UniProt P07947). Briefly: qHTS for small molecule inhibitors of Yes1 kinase: Primary Screen (AID 686947). Also: nearly all actives have a fitted effect of over 60% in size. Also: potency is read from the fitted curve at half-maximal effect. Put shortly: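 ADP-Glo luminescence reports ADP formed by 4 nM Yes1 phosphorylating poly(E4Y) (0.3 mg/mL) with 0.1 mM ATP for 60 min at room temperature, following 20 min compound preincubation; normalised between DMSO wells with and without enzyme.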
Sequence of Tyrosine-protein kinase Yes (Homo sapiens) (P07947 whole entry, looked up): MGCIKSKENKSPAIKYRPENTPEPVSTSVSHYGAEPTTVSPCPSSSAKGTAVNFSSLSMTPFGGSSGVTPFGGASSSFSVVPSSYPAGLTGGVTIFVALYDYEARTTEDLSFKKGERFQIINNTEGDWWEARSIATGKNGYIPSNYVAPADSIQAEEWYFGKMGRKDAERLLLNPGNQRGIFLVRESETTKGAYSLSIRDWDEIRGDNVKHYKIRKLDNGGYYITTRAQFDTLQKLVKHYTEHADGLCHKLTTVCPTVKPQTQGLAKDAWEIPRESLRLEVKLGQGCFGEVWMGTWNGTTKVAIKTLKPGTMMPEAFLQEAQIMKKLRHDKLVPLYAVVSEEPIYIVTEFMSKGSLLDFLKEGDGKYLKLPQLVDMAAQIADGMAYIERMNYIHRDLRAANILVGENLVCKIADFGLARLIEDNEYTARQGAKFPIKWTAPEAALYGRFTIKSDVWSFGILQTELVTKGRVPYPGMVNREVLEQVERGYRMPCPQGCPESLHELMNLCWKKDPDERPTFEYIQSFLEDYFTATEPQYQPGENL

A short description of experiment [2]: qHTS for small molecule inhibitors of Yes1 kinase: Counter Assay (AID 686950).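 Also: no kinase present so only ADP-Glo detection of a fixed ADP amount is tested; luminescence from ADP-Glo reporting ADP in a fixed ATP and ADP mixture; series mostly up to about 77 µM.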 Put shortly: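 ADP-Glo luminescence read after a 60 min room-temperature incubation of compound with an ATP/ADP mix (0.08 mM/0.02 mM) and no kinase, following a 20 min compound preincubation. Signal scaled between ATP+ADP (max) and 0.1 mM ATP-only (min) wells; Tris pH 7.5, Mg2+, DTT.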

The target in experiment [3] is Arylsulfatase A (Homo sapiens) (UniProt P15289). Briefly: qHTS screen for enhancers of Arylsulfatase A (ASA1): LOPAC Validation Assay (AID 720538). Put shortly: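 SV40-transformed fibroblasts from an MLD patient (ASA-I179S) were treated with compound for 48 h at 37 C. They were then lysed with 0.5 mM pNCS substrate (final) for 14 h at room temperature and stopped with NaOH; signal read by fluorescence (Ex 525/Em 598 nm), with increase denoting enhanced activity.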
Sequence of Arylsulfatase A (Homo sapiens) (P15289 whole entry, looked up): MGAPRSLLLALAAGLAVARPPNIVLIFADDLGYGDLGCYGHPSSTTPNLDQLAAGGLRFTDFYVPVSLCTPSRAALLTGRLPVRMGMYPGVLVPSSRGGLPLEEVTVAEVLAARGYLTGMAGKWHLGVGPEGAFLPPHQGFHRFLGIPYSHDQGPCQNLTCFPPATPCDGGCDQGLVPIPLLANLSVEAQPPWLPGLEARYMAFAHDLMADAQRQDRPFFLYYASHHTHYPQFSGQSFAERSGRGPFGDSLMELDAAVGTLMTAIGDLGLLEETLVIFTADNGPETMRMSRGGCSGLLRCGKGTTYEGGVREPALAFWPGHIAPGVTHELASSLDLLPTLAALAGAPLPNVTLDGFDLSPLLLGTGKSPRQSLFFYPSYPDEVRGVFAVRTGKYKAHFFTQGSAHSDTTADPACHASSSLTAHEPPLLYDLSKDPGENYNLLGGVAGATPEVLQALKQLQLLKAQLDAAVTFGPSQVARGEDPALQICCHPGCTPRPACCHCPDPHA
A general note: In qHTS, concentration-response curves come from the screen itself.

Experiment [4] in a line: qHTS for compounds that reverse cellular toxicity of Amyloid beta (A-beta) peptide in yeast: LOPAC Validation Assay (AID 720559). Put shortly: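 Yeast expressing toxic A-beta grown with pinned compounds at 30 C for 48 hr. Growth measured as absorbance at 600 nm; data normalized to DMSO and to an equimolar FeCl3/clioquinol mixture as positive control.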
Experiment [5] is described as follows: qHTS for Activators of Parkin Expression: LOPAC Validation Assay (NLuc Reporter) (AID 720572). Put shortly:
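Compound effects on Parkin promoter activity were measured as NanoLuc luminescence after 24 h at 37 C. The neuronal reporter line also carried FLuc, which was read first. LOPAC compounds were tested at 7 concentrations, with normalization to DMSO (0%) and positive control (100%).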

`Nc1cc(C(F)(F)F)c(-c2cc(N3CCOCC3)nc(N3CCOCC3)n2)cn1`: the Potency result in experiment [1] was “inactive”. For the same molecule, the result in experiment [2] was inactive.

Take `COc1ccc(C=Cc2cc(OC)c(OC)c(OC)c2)cc1O`: in experiment [1], the Potency entry is “inactive”. Further, the outcome in experiment [2] was inactive.

Take `COCCn1c2c([n+](Cc3cnccn3)c1C)C(=O)c1ccccc1C2=O`: the Potency result in experiment [1] was “inactive”. In addition, the molecule was classed as inactive in experiment [2].

For `Cc1ccc(-c2ncn(-c3ccc(Nc4nccc(-c5cccc(N6CCOCC6)c5)n4)cc3)n2)cn1`, the Potency in experiment [1] was 12200 nM (active). The outcome in experiment [2] was inactive.

Turning to `CC(C)(C)OC(=O)Nc1ccc(-c2cc(C(=O)NCCCCCCC(=O)NO)no2)cc1`, the Potency result in experiment [1] is “inactive”. Besides, the call in experiment [2] was inactive.

For the molecule `CC1(C)CCC(c2ccc(Cl)cc2)=C(CN2CCN(c3ccc(C(=O)NS(=O)(=O)c4ccc(N[C@H](CCN5CCOCC5)CSc5ccccc5)c(S(=O)(=O)C(F)(F)F)c4)cc3)CC2)C1`, the Potency in experiment [1] was 30700 nM (active). Moreover, the molecule was classed as inactive in experiment [2].

In the case of `COc1cc2ncn(-c3cc(OCc4ccccc4C(F)(F)F)c(C(N)=O)s3)c2cc1OC`, the Potency entry in experiment [1] was “inactive”. In experiment [2], the molecule was called inactive.

For `O=C(C=Cc1cccc(S(=O)(=O)Nc2ccccc2)c1)NO`, the Potency in experiment [1] was 1.7 nM (active). For the same molecule, the call in experiment [2] was inactive.

For `c1ccc2c(CCNc3ccc(Nc4ccncc4)cc3)c[nH]c2c1`, the Potency entry in experiment [1] is “inactive”. Besides, the molecule was called inactive in experiment [2].

For `CC(C)(O)CCc1ccc(OCc2cc(-c3cccc(OC(F)F)c3)c3ncccc3c2)cc1`, the Potency result in experiment [1] is “inactive”. For the same molecule, in experiment [2], the outcome was inactive.

Consider `CN1CCC(CNc2ccc3ncc(-c4cccc(OC(F)(F)F)c4)n3n2)CC1`, for which the Potency in experiment [1] is 97.2 nM (active). Further, in experiment [2], the call was inactive.

As for `O=c1[nH]nc(Sc2ncc([N+](=O)[O-])s2)n1-c1ccc2c(c1)OCCO2`, the Potency entry in experiment [1] is “inactive”. Further, the molecule was called inactive in experiment [2].

Regarding `COc1ccc2c(c1)CC[C@@H](CN(C)CC(=O)O)[C@H]2c1ccccc1`, the Potency result in experiment [1] is “inactive”. For the same molecule, the molecule was called inactive in experiment [2].

In the case of `Cn1c(=O)n(-c2ccc(C(C)(C)C#N)cc2)c2c3cc(-c4cnc5ccccc5c4)ccc3ncc21`, in experiment [1], the Potency entry was “inactive”. In addition, in experiment [2], the outcome was inactive.

On to `Cc1cnc(Nc2ccc(F)cc2Cl)nc1-c1c[nH]c(C(=O)N[C@H](CO)c2cccc(Cl)c2)c1`, for which the Potency result in experiment [1] is “inactive”. Further, the molecule was classed as inactive in experiment [2].

Consider `Clc1ccc2ncc(-c3cccc(NC4CNC4)n3)n2c1`, for which the Potency in experiment [1] was 274 nM (active). The outcome in experiment [2] was inactive.

For the molecule `O=C(C=Cc1c(C(=O)O)[nH]c2cc(Cl)cc(Cl)c12)Nc1ccccc1`, the Potency entry in experiment [1] was “inactive”. The outcome in experiment [2] was inactive.

On to `CCCCN1CCC(CNC(=O)c2c3n(c4ccccc24)CCCO3)CC1`, for which the Potency entry in experiment [1] was “inactive”. In experiment [2], the molecule was classed as inactive.

As for `Cn1cncc1[C@@](N)(c1ccc(Cl)cc1)c1ccc2c(c1)c(-c1cccc(Cl)c1)cc(=O)n2C`, the Potency result in experiment [1] is “inactive”. In addition, the molecule was called inactive in experiment [2].

On to `O=c1c2ccccc2nc2n1CCc1c-2[nH]c2ccccc12`, for which the outcome in experiment [3], in experiment [4] and in experiment [5] was inactive.
